Screens (PubChem)
HT1080 IDH1KD tx: qHTS for induction of synthetic lethality in tumor cells producing 2HG: qHTS for the HT-1080-IDH1KD cell line; Potency, µM (top dose mostly 46.1 µM), actives largely listed as cytotoxic; 2% of 360,000 active; HT-1080 IDH1 knockdown viability, ATP luminescence, 48 h
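Viability of IDH1-knockdown HT-1080 fibrosarcoma cells was assessed by CellTiter-Glo after 48 h at 37 °C with titrated compound; concentration-effect curves were classified by fit quality and response size.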
DT40 TDP1 no CPT: qHTS for Inhibitors of human tyrosyl-DNA phosphodiesterase 1 (TDP1): qHTS in cells in absence of CPT. DT40 Tdp1-/- hTDP1 cells, no CPT, ATP luminescence, 48 h. Potency, µM (doses to about 46.2 µM), hits mostly inhibitors. 15% of 420,000 active; further: nearly all actives have a fitted effect of over 55% in size
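A cellular qHTS used chicken DT40 cells lacking endogenous Tdp1 but carrying stably transfected human TDP1. Compounds were applied without camptothecin, and cell growth kinetics were judged by ATP-dependent luminescence after ≥48 hr.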
DT40 TDP1 CPT: qHTS for Inhibitors of human tyrosyl-DNA phosphodiesterase 1 (TDP1): qHTS in cells in presence of CPT; chicken DT40 Tdp1-/-;hTDP1 cells + 20 nM CPT, ATP luminescence, 48 h; Potency, µM (highest dose often 46.2 µM), actives largely listed as inhibitors; 12% of 420,000 active; AID 686979, 2013; further: nearly all actives have a fitted effect of over 55% in size
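Cell growth measured by CellTiter-Glo luminescence after a minimum 48 h, 37 C compound exposure with 20 nM CPT in Tdp1-knockout DT40 cells stably expressing hTDP1, seeded 400/well; qHTS titration format.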
HT1080NT lethal: qHTS for induction of synthetic lethality in tumor cells producing 2HG: qHTS for the HT-1080-NT fibrosarcoma cell line; Potency, µM (series often up to 46.1 µM), usual class: cytotoxic; 1.6% of 360,000 active; HT-1080-NT fibrosarcoma viability, CellTiter-Glo ATP luminescence, 48 h;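 further: NT is the 2HG producing partner of a matched IDH1 knockdown line; nearly all actives have a fitted effect of over 55% in size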
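HT-1080-NT fibrosarcoma cells (2HG-overproducing), 750 cells/well in RPMI with 5% FBS, dosed after 2 h and incubated 48 h at 37C. CellTiter-Glo luminescence normalized to DMSO and no-cell wells; concentration-response curves fitted and classed.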
IL-1B inflam inh: qHTS for Inhibitors of Inflammasome Signaling: IL-1-beta AlphaLISA Primary Screen. THP-1 LPS/ATP IL-1B secretion, AlphaLISA, 16 h; hits give low values. activity change, % at 57.5 µM. 4.7% of 360,000 active. AID 743279, 2014; in the data active means activity change below about -50%; inconclusive means mostly about -30% to -49%
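Secreted IL-1B measured by AlphaLISA bead assay after 16 h compound exposure of THP-1 cells; compounds (final up to 57.5 uM) added 1 h before LPS (250 ng/mL) and ATP (1.25 mM) stimulation; lower signal means less secretion.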
Large screens that a line does not name were inactive; ! = not confirmed by another sample. A selection: hits, their analogues and other compounds. The true share with any hit is near 19%. Unless noted, the call rests on the fitted dose curve; in most records, active means well fitted curve in the direction sought with a large enough effect; inconclusive means small, poorly fitted or top-dose-only effect, or another doubt; inactive means no such curve, though single readings can be large; an effect the other way counts as inactive or inconclusive.

CC(C)c1nc2ccc(C(=O)NCCCN3CCN(c4cccc(Cl)c4)CC3)cc2o1	DT40 TDP1 no CPT 20.6µM, DT40 TDP1 CPT 18.4µM (no result: HT1080 IDH1KD tx, HT1080NT lethal, IL-1B inflam inh)
CC(=O)c1ccc(OCCn2c(SCC(=O)O)nc3ccccc32)cc1	none
O=C(COC(=O)c1cc(=O)[nH]c2ccccc12)Nc1nc(-c2ccccc2)cs1	none
CCN(CC)C(=O)c1cccc(-c2csc(C(NC(C)=O)c3ccccc3)n2)c1 (configuration not stated)	DT40 TDP1 no CPT inconclusive, DT40 TDP1 CPT inconclusive
COc1ccc2c(c1)C(O)C(CO)C(C(=O)O)C2 (configuration not stated)	none
N#Cc1nc(-c2ccc(F)cc2)oc1NCc1ccccc1	DT40 TDP1 no CPT inconclusive, DT40 TDP1 CPT inconclusive
Cc1ccc(C(=O)OCC(=O)Nc2ccccc2)cc1S(=O)(=O)N1CCCCC1	none
N#Cc1c(NC(=O)Cn2c(=O)oc3ccccc32)oc(-c2ccccc2)c1-c1ccccc1	HT1080 IDH1KD tx inconclusive, DT40 TDP1 no CPT 8.2µM, DT40 TDP1 CPT 9.2µM
Cc1cnc(NC(=O)c2cccs2)s1	IL-1B inflam inh -99.1
C[C@H]1CCCCO[C@H](CN(C)C(=O)Nc2ccc(F)cc2)[C@@H](C)CN([C@@H](C)CO)C(=O)c2cc(NC(=O)Nc3ccc4c(c3)OCO4)ccc2O1	DT40 TDP1 no CPT inconclusive, DT40 TDP1 CPT 20.6µM
CCNC(=O)c1cc2c(c(-c3cccc(-c4cncnc4)c3)n1)[C@@H](CCO)N(C(C)=O)C2	none
CCCCC(=O)Nc1ccc(NC(=S)NC(=O)CCCCl)cc1OC	none
O=C(CN1CCc2ccccc21)Nc1ccc2c(c1)OCCCO2	DT40 TDP1 no CPT inconclusive
CC(=O)Nc1cccc(NC(=O)CSc2ncc(C(=O)Nc3ccc(F)cc3)c(=O)n2C)c1	HT1080 IDH1KD tx inconclusive, DT40 TDP1 no CPT 12µM, DT40 TDP1 CPT 15µM, HT1080NT lethal inconclusive, IL-1B inflam inh -100
COc1cccc(Oc2ccc(N/C=C/C(=O)C(C)(C)C)cc2)c1	DT40 TDP1 no CPT inconclusive, IL-1B inflam inh -65
CCn1c(CNC(=O)C23CC4CC(CC(C4)C2)C3)nnc1SCC(=O)Nc1ccc(C)cc1	DT40 TDP1 no CPT inconclusive (no result: HT1080 IDH1KD tx, HT1080NT lethal, IL-1B inflam inh)
CCCOc1c(OC)cccc1C1CC(=O)Nc2cc3c(cc21)OCCO3 (configuration not stated)	HT1080 IDH1KD tx inconclusive, DT40 TDP1 no CPT 13µM, DT40 TDP1 CPT inconclusive, HT1080NT lethal inconclusive
Cc1ccc(NC(=O)CSc2nccn2Cc2ccccc2)cc1C	DT40 TDP1 no CPT 21µM, DT40 TDP1 CPT inconclusive
N#CCCN(Cc1cccnc1)C(=O)c1ccc(S(=O)(=O)N2CCOCC2)cc1	none
COc1ccc(CCCNC(=O)C2(C)Cc3c(-c4ccc(NC(C)=O)cc4)ccnc3O2)cc1 (configuration not stated)	DT40 TDP1 no CPT 25.9µM, DT40 TDP1 CPT 23.1µM, IL-1B inflam inh inconclusive
S=C(Nc1ccccc1)N1CCn2c1nc1ccccc12	HT1080 IDH1KD tx inconclusive, HT1080NT lethal 1.4µM
CCOC(=O)C1=NN(c2ccccc2)C2(S1)SC(C(C)=O)=C(C)N2c1ccccc1 (configuration not stated)	DT40 TDP1 no CPT 15µM, DT40 TDP1 CPT inconclusive
CCOc1ccc(C(=O)NCC(=O)OCC(=O)N(C)CC(=O)Nc2ccccc2CC)cc1OCC	DT40 TDP1 no CPT inconclusive
COc1cccc2c1OC1(C)CC2NC(=O)N1c1cccc(C(=O)N2CCN(c3ccccc3)CC2)c1 (configuration not stated)	DT40 TDP1 no CPT inconclusive, DT40 TDP1 CPT inconclusive
COc1ccc(S(=O)(=O)N(Cc2nc(-c3ccccc3)no2)C2CCCCC2)cc1	DT40 TDP1 no CPT 9.2µM, DT40 TDP1 CPT 16µM (no result: HT1080 IDH1KD tx, HT1080NT lethal, IL-1B inflam inh)
Cc1ccc(-n2ncc3c2CCCC3NC(=O)c2ocnc2C)cc1C (configuration not stated)	DT40 TDP1 no CPT 7.3µM, DT40 TDP1 CPT 10µM, HT1080NT lethal inconclusive
COc1ccccc1CNC(=O)C(=O)NCC(c1cccs1)S(=O)(=O)c1ccccc1 (configuration not stated)	DT40 TDP1 no CPT 16µM, DT40 TDP1 CPT inconclusive (no result: HT1080 IDH1KD tx, HT1080NT lethal, IL-1B inflam inh)
Cc1ccc(CNC(=O)COC(=O)c2ccc(Cl)c(N)c2)cc1	DT40 TDP1 CPT 23.1µM
CN(C)c1ccc(-c2ccnc3c2CC(C)(C(=O)Nc2cccc(OC(F)(F)F)c2)O3)cc1 (configuration not stated)	none
N#C/C(=C\c1c[nH]c2ccccc12)C(N)=O	DT40 TDP1 no CPT inconclusive, DT40 TDP1 CPT inconclusive
Clc1ccc(-n2ncc3c(NCCN4CCOCC4)ncnc32)cc1	DT40 TDP1 no CPT inconclusive, IL-1B inflam inh inconclusive
COc1ccc(/C=C(\C#N)c2nc3ccccc3[nH]2)cc1O	HT1080 IDH1KD tx inconclusive, DT40 TDP1 no CPT 21µM, DT40 TDP1 CPT 15µM, IL-1B inflam inh inconclusive
Cc1ccc(S(=O)(=O)N(C)CCCC(=O)Nc2cccc3ccccc23)cc1	DT40 TDP1 no CPT inconclusive, DT40 TDP1 CPT inconclusive, HT1080NT lethal inconclusive
NC(=O)COC(=O)CNC(=O)c1sc2ccccc2c1Cl	none
[NH-]c1ncnc2c1N=C[N+]2=CC=CCO	DT40 TDP1 no CPT 4.11µM, DT40 TDP1 CPT 2.59µM
O=C(Nc1ccc(Cl)cc1)Nc1cc([N+](=O)[O-])ccc1F	none
CCCC(=O)N1CCc2cc(OC)c(OC)cc2C1COc1ccccc1OC (configuration not stated)	DT40 TDP1 no CPT 18µM!, DT40 TDP1 CPT inconclusive
CCOc1cc(-c2noc(N)c2C(=O)OC)cc(OCC)c1OCC	DT40 TDP1 no CPT inconclusive, IL-1B inflam inh -106
COc1cccc(OC)c1OCCOc1ccccc1OC(C)C	DT40 TDP1 no CPT inconclusive, DT40 TDP1 CPT inconclusive
CC(=O)c1ccc(N2CCN(c3ccc(S(=O)(=O)N4CCN(C)CC4)cn3)CC2)cc1	none
CC1=C(C(=O)OC(C)C)C(c2ccccn2)n2ncnc2N1 (configuration not stated)	none
CC(C)C[C@@H](CN1CCC[C@@H]1CN1C(=O)C(=O)NC[C@@H]1Cc1ccccc1)N1C[C@H](Cc2ccc(O)cc2)N(CC2CCCCC2)C(=O)C1=O	DT40 TDP1 no CPT inconclusive, DT40 TDP1 CPT inconclusive, IL-1B inflam inh -75
CCCC(=O)O/N=C(\c1ccccc1)c1ccncc1	none
CC1CCCC(C)N1CCCNC(=O)c1cc2c(s1)-c1ccccc1OC2 (configuration not stated)	HT1080 IDH1KD tx 21µM, DT40 TDP1 no CPT inconclusive, DT40 TDP1 CPT inconclusive, HT1080NT lethal inconclusive
Cc1cc(-n2c(C)c3c(C)nnc(C)c3c2C)ccc1N	DT40 TDP1 no CPT inconclusive, DT40 TDP1 CPT 8.2µM (no result: IL-1B inflam inh)
Cc1ccc(O)c(CCc2ccc(O)cc2)n1	none
CCOc1ccccc1C1CC(=O)Nc2cc3c(cc21)OCO3 (configuration not stated)	none
CC1(C(=O)Nc2ccc(Cl)c(C(F)(F)F)c2)Cc2c(-c3cccc(C(N)=O)c3)ccnc2O1 (configuration not stated)	HT1080 IDH1KD tx inconclusive, DT40 TDP1 no CPT 6.5µM, DT40 TDP1 CPT 10µM, HT1080NT lethal 23µM
CCCC(=O)Nc1ccccc1NC(=O)c1ccc(OC(C)=O)cc1	none
NC(=O)c1cc(-c2ccccc2)sc1NC(=O)CN1CCCCC1	HT1080 IDH1KD tx 15µM, DT40 TDP1 no CPT 23µM, DT40 TDP1 CPT 21µM, HT1080NT lethal inconclusive, IL-1B inflam inh -51
